{
  "source": "PubChem BioAssay AID1903",
  "about": "(Southern Research Specialized Biocontainment Screening …, 2009)",
  "note": "Out of some 310,000 compounds screened, about 1,200 (0.39%) were called active. Only a sample is shown. Potency and affinity values are given separately. A number with no mark means an inactive call. No rule for the calls is given here.",
  "data": [
    {"biological_target": "Large T antigen (Simian virus 40) (UniProt P03070)", "sequence (P03070 whole entry, looked up)": "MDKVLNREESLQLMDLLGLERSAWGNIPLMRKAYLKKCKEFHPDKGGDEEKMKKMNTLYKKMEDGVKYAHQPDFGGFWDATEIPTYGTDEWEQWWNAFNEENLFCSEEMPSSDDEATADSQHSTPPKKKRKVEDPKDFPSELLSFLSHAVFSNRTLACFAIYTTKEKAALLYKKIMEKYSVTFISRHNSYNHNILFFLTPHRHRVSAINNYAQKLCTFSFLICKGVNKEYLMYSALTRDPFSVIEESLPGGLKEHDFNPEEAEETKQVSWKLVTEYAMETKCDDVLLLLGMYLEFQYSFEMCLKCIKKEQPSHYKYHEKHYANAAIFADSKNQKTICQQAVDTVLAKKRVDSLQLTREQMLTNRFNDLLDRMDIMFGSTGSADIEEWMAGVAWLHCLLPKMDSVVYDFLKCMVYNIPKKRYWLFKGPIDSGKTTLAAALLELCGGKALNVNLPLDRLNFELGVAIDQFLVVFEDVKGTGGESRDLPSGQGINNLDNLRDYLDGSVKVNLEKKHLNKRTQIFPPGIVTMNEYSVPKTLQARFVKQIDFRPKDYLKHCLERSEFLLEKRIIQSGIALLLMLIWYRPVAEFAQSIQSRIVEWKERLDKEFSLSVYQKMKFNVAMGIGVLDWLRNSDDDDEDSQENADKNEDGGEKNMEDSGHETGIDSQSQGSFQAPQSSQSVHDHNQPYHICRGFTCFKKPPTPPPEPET", "test": "TAg ATPase/helicase activity blockers – biochemical (AID 1903)", "conditions": "SV40 large T antigen ATPase/helicase inhibition assay; at 20 µM; stronger effect = higher value", "units": {"inhibition": "%"}, "values": [
      {"smiles": "Cc1ccc([N+](=O)[O-])cc1NC1CC(O)C(CO)O1", "note": "(stereo not given)", "inhibition": 3.41},
      {"smiles": "CN(C)CCN(C(=O)c1ccc(S(=O)(=O)N2CCc3ccccc32)cc1)c1nc2ccc(F)cc2s1", "inhibition": 14.4},
      {"smiles": "Cc1ccc(S(=O)(=O)/C(C#N)=C/c2c(N3CC(C)OC(C)C3)nc3c(C)cccn3c2=O)cc1", "note": "(stereo not given)", "inhibition": 23.9},
      {"smiles": "COc1cc2c(cc1OC)CN(C(=O)/C=C/c1cc(OC)c(OC)c(OC)c1)CC2", "inhibition": 7.46},
      {"smiles": "O=C(N/N=C\\c1ccc(OC(=O)c2ccco2)cc1)c1ccc(Cl)cc1", "inhibition": 11.3},
      {"smiles": "O=C(N/N=C/c1ccc(OC(=O)c2ccco2)cc1)c1ccncc1", "inhibition": 15.9},
      {"smiles": "C=CCc1ccccc1OCC(O)Cn1ccnc1C", "note": "(stereo not given)", "inhibition": 10.2},
      {"smiles": "CC(C)c1cc(=O)oc2c3c4c(cc12)CCCN4CCC3", "inhibition": 4.43},
      {"smiles": "O=c1ccc2cc3c4c(c2o1)CCCN4CCC3", "inhibition": 3.45},
      {"smiles": "CCc1ccc(NC(=O)[C@H](NC(=O)[C@@H]2Cc3ccccc3CN2)c2ccccc2)cc1", "inhibition": 7.36},
      {"smiles": "CCCc1c(C(=O)N/N=C/C(C)=C/c2ccccc2)nnn1-c1nonc1N", "inhibition": 15.4},
      {"smiles": "O=C(Cn1nnc(-c2ccc(NC(=O)c3ccccc3F)cc2)n1)NCc1ccc(F)cc1", "inhibition": 16.3},
      {"smiles": "CCc1nnc(NC(=O)Cn2c(=O)oc3ccccc32)s1", "inhibition": 1.21},
      {"smiles": "CCCc1nnc(NC(=O)Cn2c(=O)oc3ccccc32)s1", "inhibition": 3.95},
      {"smiles": "N/C(=N\\NS(=O)(=O)c1ccccc1)c1ccccn1", "inhibition": 16.4},
      {"smiles": "Cc1nnc(NC(=O)CSc2nnc(C)n2Cc2ccccc2)s1", "inhibition": -83.7},
      {"smiles": "COc1ccc(OC(=O)Nc2ccc([N+](=O)[O-])cc2OC)cc1", "inhibition": 0.1},
      {"smiles": "COC(=O)Nc1ccc([N+](=O)[O-])cc1OC", "inhibition": 3},
      {"smiles": "Oc1cccc(/C=N/Nc2ncnc3c2ncn3Cc2ccccc2)c1", "inhibition": 10.2},
      {"smiles": "COc1cccc(/C=N/Nc2ncnc3c2ncn3Cc2ccccc2)c1O", "inhibition": 18.1},
      {"smiles": "CCc1nn(CC(=O)N2CCC(C(N)=O)CC2)c(=O)c2cc3occc3n12", "inhibition": 5.76},
      {"smiles": "CCCCC(=O)N1C/C=C\\[C@H](c2ccc(OC)cc2)N(Cc2ccc(F)cc2)C(=O)[C@@H]1C", "inhibition": -1.49},
      {"smiles": "Cc1c(C(=O)OCC(=O)NCc2ccccc2)oc2ccccc12", "inhibition": 13.4},
      {"smiles": "COC(=O)c1ccccc1NC(=O)c1cnn2c(C)cc(C)nc12", "inhibition": -5.22},
      {"smiles": "COc1ccc(/C=C/c2nc3ccccc3c(=O)n2-c2cccc(C(=O)O)c2)cc1", "inhibition": 12.5},
      {"smiles": "O=C(O)c1ccc(-n2c(/C=C/c3ccccc3)nc3ccccc3c2=O)cc1", "inhibition": 13.9},
      {"smiles": "CCn1c(/C=C/c2cc(Br)ccc2O)nc2ccccc2c1=O", "inhibition": 27},
      {"smiles": "CCn1c(/C=C/c2ccc(O)cc2)nc2ccccc2c1=O", "inhibition": 26.9},
      {"smiles": "CC(C)c1ccc(NC(=O)CSc2nc(-c3ccccc3F)nc3nc[nH]c23)cc1", "inhibition": 3.55},
      {"smiles": "CCOc1ccc(CCNC(=O)CCC(=O)Nc2ccc3nc(N4CCN(C)CC4)cc(C)c3c2)cc1OCC", "inhibition": 2.93},
      {"smiles": "O=C(CN1CCCCC1)N1c2ccccc2CCc2ccccc21", "inhibition": 0.59},
      {"smiles": "O=C(CCl)N1c2ccccc2CCc2ccccc21", "inhibition": 8.1},
      {"smiles": "Cc1cc(NS(=O)(=O)Cc2ccccc2)no1", "inhibition": 3.2},
      {"smiles": "CCCN(C(=O)c1ccc(N(C)S(=O)(=O)c2ccc(C)cc2)cc1)C1CCS(=O)(=O)C1", "note": "(stereo not given)", "inhibition": 11},
      {"smiles": "Cc1ccc(C)c(NS(=O)(=O)c2ccc(OCC(=O)N3CCOCC3)cc2)c1", "inhibition": 4.78},
      {"smiles": "COc1cc(C(=O)OCCN2CCCCC2)ccc1O", "inhibition": 29.6},
      {"smiles": "COc1cc(C(=S)N2CCCCC2)ccc1O", "inhibition": 29.3},
      {"smiles": "O=C(NCCOc1ccccc1)C1CCC(=O)N(CCc2ccccn2)C1", "note": "(stereo not given)", "inhibition": 5.44},
      {"smiles": "CN(C)c1ccc(C2/C(=C(/O)c3ccc(Br)cc3)C(=O)C(=O)N2C)cc1", "note": "(stereo not given)", "inhibition": 8.15},
      {"smiles": "CC(C)C[C@H](NC(=O)[C@@H]1Cc2c([nH]c3ccccc23)C2c3ccccc3C(=O)N21)C(=O)NCC1CCCO1", "note": "(stereo not given in full)", "inhibition": 8.64},
      {"smiles": "Cc1ccc(/C=C2\\CCOC2=O)cc1", "inhibition": 10.9},
      {"smiles": "O=C1OCC/C1=C\\c1ccccc1", "inhibition": 6.44},
      {"smiles": "CC(NC(=O)c1cc(S(=O)(=O)N2CCCC2)cn1C)c1ccccc1", "note": "(stereo not given)", "inhibition": 5.41},
      {"smiles": "CN1C(C(=O)NCCc2cccs2)CC2Cn3c(nc4ccccc43)C21", "note": "(stereo not given)", "inhibition": 21.1},
      {"smiles": "Nc1[nH]nc2nc3ccccc3cc12", "inhibition": 36},
      {"smiles": "CCc1ccc2nc3nc(C)cc(C)c3c(N)c2c1", "inhibition": 17.6},
      {"smiles": "CCc1ccc2nc(N)sc2c1", "inhibition": 9.15},
      {"smiles": "Cc1ccc2cc3c(N)c4c(C)ccc(C)c4nc3nc2c1", "inhibition": 1.71},
      {"smiles": "Cc1cc2cc3c(=O)[nH]c(=O)[nH]c3nc2cc1C", "inhibition": -1.5},
      {"smiles": "CC1(C)Cc2nc3n[nH]c(N)c3cc2CO1", "inhibition": -1.93},
      {"smiles": "CCn1cc(CNC(=O)c2cc(-c3ccccc3OC)nc3ccccc23)c(C)n1", "inhibition": 4.15},
      {"smiles": "O=C(c1ccc(Cl)cc1)c1oc2ccccc2c1CS(=O)(=O)c1ccccc1", "inhibition": 1.36},
      {"smiles": "c1ccc(Oc2ccc3ccccc3n2)cc1", "inhibition": 7.16},
      {"smiles": "COc1ccc(N(CC(=O)N2CCOCC2)S(C)(=O)=O)cc1OC", "inhibition": 4.22},
      {"smiles": "CCCCn1c(=O)[nH]c(=O)c2c(C(=O)OCC)cc(-c3cccs3)nc21", "inhibition": 4.89},
      {"smiles": "Cc1cc(NC(=O)c2cc(C(C)C)on2)nn1Cc1ccc(Cl)cc1", "inhibition": -0.65},
      {"smiles": "COC(=O)c1[nH]c2cccc(OC)c2c1NC(=O)CCN1CCSCC1", "inhibition": 2.77},
      {"smiles": "CCN(CC)C(=O)C1CCC(CNS(=O)(=O)c2cccc3nsnc23)CC1", "note": "(stereo not given)", "inhibition": 5.44},
      {"smiles": "COc1ccccc1C(=O)NCCC(=O)Nc1nc2ccccc2[nH]1", "inhibition": 10.6},
      {"smiles": "CCCCN1C(=O)/C(=C(/C#N)C(=O)N2CCCC2)c2ccccc21", "inhibition": 7.04},
      {"smiles": "CCOC(=O)/C(C#N)=C1/C(=O)N(Cc2ccccc2)c2ccccc21", "inhibition": 11},
      {"smiles": "O=C(CN1C(=O)C2CCCCC2C1=O)Nc1nc(-c2ccc(F)cc2)cs1", "note": "(stereo not given)", "inhibition": 12.1},
      {"smiles": "COc1ccc(Nc2cccc(Cl)c2)c(C(=O)O)c1", "inhibition": 33.4},
      {"smiles": "COc1ccc(Nc2ccccc2C(=O)O)cc1", "inhibition": 31.6},
      {"smiles": "COc1cc(/C=N/Nc2ccc(C(=O)O)cc2)ccc1O", "inhibition": 29.4},
      {"smiles": "COc1ccc(/C=N/Nc2ccccn2)cc1O", "inhibition": 36.9},
      {"smiles": "Cn1c(N/N=C\\c2cccc(O)c2)cc(=O)n(C)c1=O", "inhibition": -5.57},
      {"smiles": "COc1ccc(/C=N/Nc2cc(=O)n(C)c(=O)n2C)cc1OC", "inhibition": 9.25},
      {"smiles": "COc1cc(/C=N/Nc2ccccn2)cc(OC)c1O", "inhibition": 29.8},
      {"smiles": "COc1ccc(/C=N/Nc2ccccn2)cc1OC", "inhibition": 9.61},
      {"smiles": "COc1ccc(/C=N/Nc2nc(=O)[nH]nc2C)cc1OC", "inhibition": 13.7},
      {"smiles": "COc1cc(/C=N/Nc2nc(C)cc(=O)[nH]2)ccc1O", "inhibition": 35.4},
      {"smiles": "CC(=O)c1sc(NC(=O)COc2ccccc2)nc1C", "inhibition": 3.21},
      {"smiles": "CC(C)CCNC(=O)C(=O)Nc1cc2c3c(c1)CCC(=O)N3CCC2", "inhibition": -2.67},
      {"smiles": "COC(=O)c1ccc(CNC(=O)C23CC4CC(CC(C4)C2)C3)cc1", "inhibition": -3.62},
      {"smiles": "CCCCc1oc2c(c(=O)c1C)C(=O)CC(c1ccccc1)C2", "note": "(stereo not given)", "inhibition": 4.52},
      {"smiles": "CCC(=O)N1CCN(c2ccc(NC(=O)c3ccc(C#N)cc3F)cc2Cl)CC1", "inhibition": 6.06},
      {"smiles": "CCc1ccc(NC(=O)C(=O)N/N=C(\\C)CC(=O)Nc2ccccn2)cc1", "inhibition": 11.4},
      {"smiles": "CCC(NC(=O)c1ccc(C#CC2(O)CCCCC2)cc1)C(=O)O", "note": "(stereo not given)", "inhibition": 8.73},
      {"smiles": "COc1ccc(/C=N/Nc2cc(C)nc3c(C)cccc23)cc1", "inhibition": 4.3},
      {"smiles": "Oc1ccc(/C=N/NC2=NCCCCC2)cc1", "inhibition": 25.1},
      {"smiles": "COc1cc(/C=N/Nc2nn3cnnc3c3ccccc23)ccc1O", "inhibition": 8.69},
      {"smiles": "COc1cc(/C=N/Nc2ccccc2)ccc1O", "inhibition": 27.7},
      {"smiles": "COc1ccc(/C=N/NC2=NCCCCC2)cc1", "inhibition": -2.48},
      {"smiles": "COc1ccc(OC)c(/C=N/Nc2nncn2/N=C/c2cc(OC)ccc2OC)c1", "inhibition": 12.7},
      {"smiles": "CCc1nnc(N/N=C/c2ccc(O)c(OC)c2)n1N", "inhibition": 38},
      {"smiles": "COc1cccc2c(N/N=C/c3ccccc3)cc(C)nc12", "inhibition": 4.18},
      {"smiles": "CCc1ccc(NC(=O)C2CCN(S(=O)(=O)c3ccc4c(c3)N(C(C)=O)CCO4)CC2)cc1", "inhibition": -0.74},
      {"smiles": "Cc1ccc(S(=O)(=O)NCCCN2CCCC2)cc1", "inhibition": 13.3},
      {"smiles": "c1ccc(CNc2nc3ccccc3n2CCN2CCOCC2)nc1", "inhibition": 7.87},
      {"smiles": "Cc1ccc(NC(=O)c2nc[nH]c2C(=O)N2CCC(C)CC2)cc1", "inhibition": 9.16},
      {"smiles": "O=C(Cn1nc(-c2cccs2)ccc1=O)Nc1ccc(Br)cc1", "inhibition": 3.47},
      {"smiles": "O=C1CC(C(=O)Nc2ccc(Cl)cc2[N+](=O)[O-])C2(CCCCC2)O1", "note": "(stereo not given)", "inhibition": 6.86},
      {"smiles": "COc1ccccc1OCc1nn[nH]n1", "inhibition": 11.9},
      {"smiles": "CCC1CCCCN1CCCNC(=O)c1cc2c(=O)[nH]c3ccccc3c2n1C", "note": "(stereo not given)", "inhibition": 8.49},
      {"smiles": "O=C(Nc1c(Cl)cc(Cl)cc1-c1nc2ccccc2s1)c1ccc(Br)o1", "inhibition": 6.8},
      {"smiles": "COC(CN(C)C(=O)c1ccc(CS(=O)(=O)c2ccccc2C)o1)OC", "inhibition": 6.06},
      {"smiles": "Cc1nnc(-c2ccccc2)c[n+]1[O-]", "inhibition": 2.44},
      {"smiles": "Oc1c(Br)cc(/C=N/n2c(-c3ccccc3)n[nH]c2=S)c(O)c1Br", "inhibition": 30.1},
      {"smiles": "Oc1c(Br)cc(/C=N/n2c(-c3ccccc3)n[nH]c2=S)cc1Br", "inhibition": 29.7}
    ]}
  ]
}
